According to PubChem BioAssay (NCATS):
Records with an inconclusive call do not appear. Where a call stands in place of a potency, no number is given. The source made the active and inactive calls. Calls follow the shape of the dose curve; as a rule, active = well fitted curve in the direction sought with a large enough effect; inconclusive = small, poorly fitted or top-dose-only effect, or another doubt; inactive = no such curve, though single readings can be large; an effect the other way counts as inactive or inconclusive.

Assay: Vero cells viability qHTS for Zika virus inhibitors (AID 1347167)
Settings: cytotoxicity counter-screen (Zika); series mostly up to 45.9 µM
Method in brief: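 To flag cytotoxic protease inhibitors, viability is measured by ATP-dependent luminescence (CellTiter Glo) after cells attached overnight receive compound for 24 to 48 hours in DMEM with 4% FBS.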

SMILES	outcome
COc1ccc(S(=O)(=O)Nc2cc(-c3c(O)ccc4ccccc34)c(O)c3ccccc23)cc1	inactive
Cc1ccc(-n2[nH]c(C)c(N=Nc3cccc(-c4cccc(C(=O)O)c4)c3O)c2=O)cc1C	inactive
CNC(=O)c1cccc(-c2ccc3c(N4CCOC[C@H]4C)nc(N4CCOC[C@H]4C)nc3n2)c1	inactive
c1cc(N[C@@H]2CCNC2)nc(-c2cnc3ccc(-c4cn[nH]c4)cn23)c1	inactive
C[C@H]1COc2c(N3CCN(C)CC3)c(F)cc3c(=O)c(C(=O)O)cn1c23	inactive
CC(C)c1cc(C(C)C)c(CC(=O)NS(=O)(=O)Oc2c(C(C)C)cccc2C(C)C)c(C(C)C)c1	inactive

Assay: HepG2 cells viability qHTS for Zika virus inhibitors (AID 1347168); also: potency is read from the fitted curve at half-maximal effect
Settings: Zika counter-screen; series mostly up to 45.9 µM
Description: Avindra Nath, Ph.D., National Institute of Neurological Disorders and Stroke (NINDS), Bethesda, MD
Radhakrishnan Padmanabhan, Ph.D., Georgetown University (GU), Washington D.C.
Zika Virus causes congenital defects, including microcephaly and is associated with Guillain-Barre syndrome, eningoencephalitis and myelitis in infected adult. […] Using a target-based approach, we hope to establish a screening paradigm to uncover novel, cell-active NS2B-NS3 protease (Zika Virus) specific inhibitors from NCATS' collection of small molecules using qHTS.
Four assay panel was created to identify potential Zika Virus inhibitors. Namely, (1) GU unlinked NS2B-NS3 AMC tagged protease qHTS, (2) GU unlinked NS2B-NS3 Rhodamine tagged protease qHTS, (3) NINDS linked NS2B-NS3 AMC tagged protease qHTS, (4) NINDS linked NS2B-NS3 Rhodamine tagged protease qHTS. Identified inhibitors were screened against the Vero and HepG2 cell viability assays using CellTiter Glo to exclude cytotoxic compounds.
Early Translation Branch (ETB)
National Center for Advancing Translational Sciences (NCATS), Rockville, MD
National Institute of Health (NIH), Bethesda, Maryland
Vero and HepG2 Cell Viability Assay:
Vero and HepG2 cell cytotoxicity were determined using a luminescent readout with CellTiter Glo reagent (Promega, Madison, WI), which is based on measuring the ATP content within cells. Briefly, 4 microL of Vero or HepG2 cells at 2.5 x 10^5 cells/mL in DMEM containing 4% FBS were dispensed into 1536-well solid bottom tissue treated white plate using a Multidrop Combi dispenser (Thermo Scientific). Plates were incubated at 37 degrees C, 95% humidity, and 5% CO2 overnight to allow for cell attachment. Compounds were dissolved in DMSO at different concentrations and transferred via pintool (Wako Automation), for a final concentration of 0.029 µM - 57 microM. Plates were again incubated for 24 to 48 hours, followed by a 2 microL addition of CellTiter Glo. Finally, plates were incubated for 30 minutes at 37 degrees C and 5% CO2 before being read on a ViewLux (Perkin Elmer) for luminescence.

SMILES	Potency
Cc1ccc(-n2[nH]c(C)c(N=Nc3cccc(-c4cccc(C(=O)O)c4)c3O)c2=O)cc1C	inactive
CNC(=O)c1cccc(-c2ccc3c(N4CCOC[C@H]4C)nc(N4CCOC[C@H]4C)nc3n2)c1	inactive
c1cc(N[C@@H]2CCNC2)nc(-c2cnc3ccc(-c4cn[nH]c4)cn23)c1	inactive
C[C@H]1COc2c(N3CCN(C)CC3)c(F)cc3c(=O)c(C(=O)O)cn1c23	inactive
CCCCCCCCc1ccc(CCC(N)(CO)CO)cc1	26.2 µM (active)
CN[C@@H]1C[C@H]2O[C@@](C)([C@H]1OC)n1c3ccccc3c3c4c(c5c6ccccc6n2c5c31)C(=O)N[C@H]4O	10.4 µM (active)

Assay: Tertiary RLuc qRT-PCR qHTS assay for Zika virus inhibitors (AID 1347169); also: nearly all actives have a fitted effect of over 55% in size; also: potency is read from the fitted curve at half-maximal effect
Settings: infected Vero cells, reporter luminescence, 48-72 h; series mostly up to 45.9 µM
Method in brief: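 Vero cells (1,000 per well) plated overnight at 37 degrees C, treated with compound in DMSO, then infected with recombinant ZIKV-RLuc (Cambodian) at MOI 1-2 for 48-72 hrs. Live-cell Renilla luciferase substrate added; luminescence read after 1-1.5 hrs.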

SMILES	Potency
CN(C)CC(=O)N1CCC(c2ccc(NC(=O)c3ncc(C#N)[nH]3)c(C3=CCCCC3)c2)CC1	inactive
c1cc(N[C@@H]2CCNC2)nc(-c2cnc3ccc(-c4cn[nH]c4)cn23)c1	inactive
C[C@H]1COc2c(N3CCN(C)CC3)c(F)cc3c(=O)c(C(=O)O)cn1c23	inactive
CCCCCCCCc1ccc(CCC(N)(CO)CO)cc1	16.5 µM (active)
CC(C)c1cc(C(C)C)c(CC(=O)NS(=O)(=O)Oc2c(C(C)C)cccc2C(C)C)c(C(C)C)c1	5.87 µM (active)
O=c1c(O)c(-c2ccc(O)c(O)c2)oc2cc(O)ccc12	inactive
